# Screening results deposited in PubChem BioAssay by National Center for Advancing Translational Sciences (NCATS).
# Shiga inhibitor = A qHTS for Small Molecule Inhibitors of Shiga Toxin; inhibition, % at 38.7 µM; 290,000 tested, 9.2% active; Vero cells, Shiga toxin protein synthesis inhibition reporter; in the data active means inhibition mostly above about 28%, no sharp cut-off; inactive means mostly below about 43%; further: 0% is about no effect
# CHX counter = Cycloheximide Counterscreen for Small Molecule Inhibitors of Shiga Toxin | cell reporter, cycloheximide protein synthesis inhibition counterscreen | max response, % | 300,000 tested, 12% active; in the data active means max response mostly above about 13%, no sharp cut-off; inactive means mostly below about 14%; further: read at 38.3 µM for the half of the compounds with a filed dose; 0% is about no effect
# Pf growth 96h = Primary qHTS for delayed death inhibitors of the malarial parasite plastid, 96 hour incubation; AID 504834, 2011; 320,000 tested, 6.9% active; P. falciparum luciferase reporter growth, 96 h; Potency, µM (top dose mostly 28.7 µM), inactives show at the highest dose activity change, negative = inhibition, actives largely listed as inhibitors; further: potency means the concentration at half of the fitted maximal effect; on the % scale 0 is the no-effect control and ±100 the full control effect
#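 Compounds incubated with erythrocytes infected by luciferase-expressing P. falciparum (2% hematocrit, 0.05% parasitemia final) for 96 hours, 37 C in 5% CO2. Growth inhibition scored as decreased luciferase luminescence.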
# Pf growth 48h = Primary qHTS for delayed death inhibitors of the malarial parasite plastid, 48 hour incubation; P. falciparum luciferase growth in erythrocytes, 48 h; Potency, µM (highest dose often 28.7 µM), without a hit: at the highest dose activity change, negative = inhibition, most hits filed as inhibitors; 310,000 tested, 5.9% active; further: potency means the concentration at half of the fitted maximal effect; on the % scale 0 is the no-effect control and ±100 the full control effect
#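 Growth was read as firefly luciferase luminescence after a 48 h, 37 C, 5% CO2 exposure of compounds to reporter-bearing P. falciparum cultures (0.1% parasitemia, 2% hematocrit final) in Albumax-supplemented RPMI 1640.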
# SARS PLpro yeast = qHTS of Yeast-based Assay for SARS-CoV PLP. S. cerevisiae expressing SARS-CoV PLpro, growth rescue. Potency, µM (series often up to 32.9 µM), for inactives: top-dose activity, positive = growth rescue, usual class: activators. 330,000 tested, 0.19% active. AID 485353, 2010; calls by dose curve; further: potency means the concentration at half of the fitted maximal effect; 0% is about no effect; nearly all actives have a fitted effect of over 55% in size
# AMA1 RON2 block = qHTS for Inhibitors of AMA1-RON; Towards Development of Antimalarial Drug Lead: Primary Screen. AlphaScreen AMA1-biotinylated RON2 peptide binding. Potency, µM (series often up to 58.2 µM), without a hit: top-dose activity change, negative = inhibition, hits mostly inhibitors. 360,000 tested, 0.2% active;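 further: potency means the concentration at half of the fitted maximal effect; 0% = vehicle wells and -100% = peptide control; nearly all actives have a fitted effect of over 45% in size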
#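 AMA1 (3D7) with his tag at 25 nM final met compounds first, then biotinylated RON2 peptide at 25 nM; detection used donor plus acceptor beads, 10 µg/mL apiece, read by AlphaScreen after 30 min at room temperature.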
# Starred values were filed as active, the others as inactive; ? = inconclusive; nt = no result given; [ ] = dose if it differs, or a comment. Sampled rows, rich in hits. Any-hit rate of the full collection: about 19%. Unless noted, the call rests on the fitted dose curve; in most records, active means well fitted curve in the direction sought with a large enough effect; inconclusive means small, poorly fitted or top-dose-only effect, or another doubt; inactive means no such curve, though single readings can be large; an effect the other way counts as inactive or inconclusive.
SMILES,Shiga inhibitor,CHX counter,Pf growth 96h,Pf growth 48h,SARS PLpro yeast,AMA1 RON2 block
O=C(Nc1ccc(Oc2cccc(C(F)(F)F)c2)nc1)c1cccs1,7,4,?,1.7µM*,-4%,5%
O=[N+]([O-])c1ccccc1/C=N/Nc1nc(N2CCCC2)nc(N2CCCC2)n1,-13,8,?,7%,1%,-14%
CCCCCN=C(C)c1c(O)c2ccccc2oc1=O,65*,42*,?,1%,-9%,24%
COc1ccc2nc(N/C(N)=N/S(C)(=O)=O)nc(C)c2c1,12,-3,137%,64%,1%,9%
O=C(NNc1ccccn1)c1ccccc1CC[N+](=O)[O-],22,14*,?,-14%,-3%,48%
COC(=O)c1cc(S(=O)(=O)N2CCCC2=O)c(Cl)cc1Cl,-6,-2,10µM*,?,-1%,4%
Cc1ccc(C(=O)/C=C/c2ccccc2)o1,61,40*,?,nt,-27%,-9%
COc1ccccc1-c1noc2c1C(=O)N(C(=O)OC(C)(C)C)CC2,nt,nt,nt,nt,nt,0%
COc1ccc(/C=C/c2c(-c3ccc(OC)cc3)oc3cccnc23)cc1,31*,16*,29%,?,-5%,155%
Cc1ccc(C(=O)Nc2sc3c(c2C(=O)O)CCCC3)o1,68*,52*,22%,24%,-7%,-14%
CCC1(CC)C(=O)N(c2ccccc2)C(=N)N(c2ccccc2)C1=O,nt,nt,nt,nt,nt,-11%
O=C(c1ccc2c(c1)OCO2)N1CCN(c2ccccc2)CC1,44,8,nt,?,9%,-2%
CCCS(=O)(=O)NC(=O)C1(C)CCN(C(=O)c2snnc2C)C1 (stereo not given),nt,nt,nt,nt,nt,-9%
COc1cccc(NC(=O)NCc2ccccn2)c1,30*,17*,2.1µM*,23%,-4%,-5%
Cn1c(CNC(=O)CCNC(=O)c2cccc(Cl)c2)cc(=O)n(C)c1=O,-12,-3,?,5%,-3%,-3%
CC1(C(=O)NS(=O)(=O)C2CC2)CCCN(C(=O)c2ccccc2)C1 (stereo not given),nt,nt,nt,nt,nt,-1%
COc1cccc(OC)c1C(=O)NC(=O)Nc1c(F)c(F)c(F)c(F)c1F,17,0,2.1µM*,7.4µM*,1%,-3%
O=C(NCc1ccco1)c1cc([N+](=O)[O-])ccc1N1CCOCC1,-9,-2,?,9%,0%,-3%
COc1ccc(S(=O)(=O)N2CCN(CC(=O)N3CCc4ccccc4C3)CC2)cc1OC,nt,nt,9.3µM*,?,2%,-1%
COc1ccc(-c2csc(NC(=O)CCNC(=O)c3ccco3)n2)cc1,nt,nt,nt,nt,nt,0%
Cc1ccc(/C=C/C(=O)NC2=NCCS2)cc1,92*,70*,?,75%,-42%,25%
Cc1cc(C(=O)COC(=O)Cc2n[nH]c(=O)c3ccccc23)c(C)n1-c1cccc(C(F)(F)F)c1,-11,-2,2.9µM*,9.3µM*,-17%,-2%
O=C(O)c1ccccc1C(=O)c1cccc2ccccc12,-6,-3,45%,8%,-2%,3%
Nc1nnc(SCc2ccc(F)cc2)s1,16,11,?,21%,nt,0%
CNCc1ccccc1Sc1cccc2ccccc12,-12,-5,?,?,1%,-11%
CC(=O)Nc1ccc(N=C(C2=C(O)c3ccccc3C2=O)c2ccccc2)cc1,63*,44*,?,-23%,0%,9%
O=C(/C=C/c1ccc(OCc2cccc(Cl)c2)cc1)N1CCOCC1,45,24*,?,?,-3%,-9%
Cc1ccc(-c2csc(N3CCC[C@@H]3C(=O)NCCn3c(C(F)(F)F)nc4ccccc43)n2)cc1,17,7,2.3µM*,?,-14%,15%
